This note sets out measurements from PubChem BioAssay AID720650 (Broad Institute, 2013).

Unmarked numbers belong to inactive results. Activity calls are given as the source filed them. No rule for the calls is given here.

This assay is described as follows: C difficile toxins, biochemical counterscreen, UDPG substrate absence, confirmatory dose response (AID 720650). Particulars: series mostly up to 19.5 µM; activity change, negative = inhibition: at the top concentration.
Consider `Cc1ccc(S(=O)(=O)/N=C(/Nc2cccc(O)c2)c2ccccc2)cc1`, for which the “activity change, negative = inhibition” value was -15.3%. `CCOCCCNC(=O)C1CCN(S(=O)(=O)c2c(C)noc2/C=C\c2ccc(OC)cc2)CC1`: the AC50 result is “inactive”. Regarding `CNC(=O)C1CCN(S(=O)(=O)c2c(C)noc2/C=C/c2ccccc2F)CC1`, the “activity change, negative = inhibition” value was -10%. The same measure, in the same setting: next, `COc1ccc(S(=O)(=O)N2CCC[C@H]2C(=O)N2CCC[C@H]2C(=O)NCc2ccncc2)cc1C`: -1.46%; `C/C(=N\NC(N)=S)c1ccc2c(c1)OCCO2`: -8.65%.

For the molecule `COc1ccc(NC(=O)Cn2cnc3sc(C)c(S(=O)(=O)N4CCOCC4)c3c2=O)c(OC)c1`, the “activity change, negative = inhibition” value was -10.3%.

Consider `CC1CCN(CCCn2c(=S)[nH]c3c(sc4ccccc43)c2=O)CC1`, for which the AC50 was over 39 µM. For the molecule `COc1ccc(C(=O)N2CCOCC2)cc1S(=O)(=O)N1CCCc2ccccc21`, the “activity change, negative = inhibition” value was -11.2%.

For `O=C(COC(=O)c1ccc(F)cc1F)c1ccc[nH]1`, the “activity change, negative = inhibition” value was -3.4%. Take `COc1cc(Cn2nnc3ccccc32)ccc1O`: the AC50 is 15.8 µM (active). In the case of `CCNC(=O)[C@H]1[C@H](CO)[C@H]2Cn3c(ccc(-c4ccccc4)c3=O)[C@H]2N1CC`, the “activity change, negative = inhibition” value is 1.74%. Still for that read-out and setting: as for `CC(C)CC(=O)N1CCN(Cc2ccc(Br)cc2)CC1`, the figure is 3.42%; as for `CCOC(=O)/C=c1/s/c(=C/c2ccc3cc(OC)ccc3c2)c(=O)n1CC(=O)NCC1CCCO1` (stereo not drawn), -9.72%. Still for that read-out and setting: as for `C[C@H](CO)N1C[C@H](C)[C@@H](CN(C)CC2CCCCC2)Oc2ccc(NC(=O)CCN3CCOCC3)cc2C1=O`, the figure is -0.583%; as for `CCCn1c(N)c(C(=O)COC(=O)c2cccc(S(=O)(=O)N3CCOCC3)c2)c(=O)[nH]c1=O`, -15.3%. For `Cc1ccccc1S(=O)(=O)N1CCCc2nc(C)c(C)cc21`, the AC50 was over 39 µM. With `Cc1nc(S(=O)(=O)N(C)Cc2ccccc2)c(C#N)c(C)c1Cl`, the “activity change, negative = inhibition” value was -9.25%. In the case of `O=C(O)C1CCC(CN(Cc2cccc(Br)c2)C(=S)Nc2ccccc2F)CC1` (stereo not drawn), the “activity change, negative = inhibition” value was -3.31%.

As to `CNC(=O)N(O)C1N(/N=C/c2ccc(SC)cc2)C(=S)SC1(C)C` (stereo not drawn), the AC50 was over 39 µM. For `O=C(O)c1ccc2c(c1)N(Cc1cccc(F)c1)C(=O)CS2`, the “activity change, negative = inhibition” value was -24.5%. Same read-out and setting: as for `COc1cc(/C=C2\SC(=S)N(NC(=O)c3cccc(O)c3)C2=O)ccc1O`, the figure is -1.71%. For the molecule `C[C@H](CO)N1C[C@H](C)[C@@H](CN(C)C(=O)Nc2ccc(C(F)(F)F)cc2)Oc2c(cccc2N(C)C)C1=O`, the AC50 was 19 µM (active).

As to `Cc1ccc(S(=O)(=O)N2CCCC2C(=O)Nc2ccc(O)cc2)cc1` (stereo not drawn), the AC50 was 16.6 µM (active). As for `Cc1c(CNC(=O)c2c([N+](=O)[O-])cnn2C)cnn1C`, the “activity change, negative = inhibition” value is -1.66%. Still for that read-out and setting: next, `Nn1c(SCc2ccccc2F)nnc1-c1ccccn1`: 4.52%. Still for that read-out and setting: as for `COc1ccc(-c2cnc3c(c2)C(=O)N([C@@H](C)CO)C[C@H](C)[C@H](CN(C)C(=O)C2CCCCC2)O3)cc1`, the figure is -9.66%. Same read-out and setting: as for `O=C(COc1ccc(/C=N/NC(=O)c2ccc(O)cc2)cc1)Nc1cccc([N+](=O)[O-])c1`, the figure is -5.22%; as for `Cc1nn(CCOc2ccccc2)c(=O)n1-c1ccc(Cl)cc1`, -14.1%. Consider `Cc1cc(C(=O)CSc2nc(N)cc(=O)[nH]2)c(C)n1CC1CCCO1` (stereo not drawn), for which the “activity change, negative = inhibition” value was -13.4%. On the same count and under the same terms, next, `O=c1[nH]nc(-c2cc(-c3ccccc3)nc3ccccc23)o1`: -13.7%. Take `Cc1c(O)ccc(NC(=O)/C=C/c2ccccc2)c1C`: the AC50 was over 39 µM.

Turning to `COc1cc(/C=C/C(=O)OCC(=O)NC(=O)NC(C)(C)C)ccc1O`, the “activity change, negative = inhibition” value is 6.81%.

As for `CN1CCN(CC(=O)Nc2cc(N(C)C)nc3ccccc23)CC1`, the “activity change, negative = inhibition” value is 8.85%.

`COc1ccc([N+](=O)[O-])cc1NC(=S)NC(C)=O`: the “activity change, negative = inhibition” value was -13.8%.

On to `O=C(COc1cccc(C(F)(F)F)c1)N1CCN(c2ccc(O)cc2)CC1`, for which the “activity change, negative = inhibition” value is 10.8%. On to `Cc1ccc(C(=O)NC(=S)NNC(=O)CC#N)cc1`, for which the AC50 was 5.73 µM (active). `COc1cc(/C=C/C(=O)OCC(=O)NC(=O)NC(C)C)ccc1O`: the “activity change, negative = inhibition” value was -1.06%. Still for that read-out and setting: next, `CC(C)(C)OCC(O)CN1CCN(C(=O)c2ccccc2)CC1` (stereo not drawn): -16.8%.
